Inhibition data for 34 molecules are collected here from ChEMBL document CHEMBL1961873, “Compounds: GSK PKIS; Assays: Nanosyn kinase panel” (2012).

Broadly, the inhibition is the drop in the measured response relative to a control, in per cent.

Chain of Serine/threonine-protein kinase MARK2 (Homo sapiens) (Q7KZI7 whole entry): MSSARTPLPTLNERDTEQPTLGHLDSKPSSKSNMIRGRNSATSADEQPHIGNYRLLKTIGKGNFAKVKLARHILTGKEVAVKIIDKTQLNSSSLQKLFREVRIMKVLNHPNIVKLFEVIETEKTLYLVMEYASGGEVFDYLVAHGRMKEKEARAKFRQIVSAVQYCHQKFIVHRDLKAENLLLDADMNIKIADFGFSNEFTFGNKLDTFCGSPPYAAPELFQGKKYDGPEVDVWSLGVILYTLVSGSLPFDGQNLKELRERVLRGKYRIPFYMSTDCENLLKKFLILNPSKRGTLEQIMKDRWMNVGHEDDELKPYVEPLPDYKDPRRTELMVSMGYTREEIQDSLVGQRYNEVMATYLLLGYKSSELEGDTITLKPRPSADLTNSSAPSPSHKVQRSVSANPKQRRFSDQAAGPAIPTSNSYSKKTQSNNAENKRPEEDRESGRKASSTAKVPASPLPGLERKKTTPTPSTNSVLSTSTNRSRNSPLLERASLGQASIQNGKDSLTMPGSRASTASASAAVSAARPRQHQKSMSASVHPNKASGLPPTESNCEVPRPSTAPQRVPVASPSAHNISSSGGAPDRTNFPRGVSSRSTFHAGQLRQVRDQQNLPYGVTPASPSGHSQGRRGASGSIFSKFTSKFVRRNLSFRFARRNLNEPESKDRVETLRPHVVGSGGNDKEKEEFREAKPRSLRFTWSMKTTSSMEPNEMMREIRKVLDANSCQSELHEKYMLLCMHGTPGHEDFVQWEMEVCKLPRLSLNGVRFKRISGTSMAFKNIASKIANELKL

The first assay addresses Serine/threonine-protein kinase MARK2 (Homo sapiens) (UniProt Q7KZI7). Particulars: at 1 µM.
For `Cc1ccc(Nc2ccnc(Nc3cccc(C(N)=O)c3)n2)cc1O`, the inhibition was 3.99%.
`CN(c1ccc(NC(=O)Nc2ccc(OC(F)(F)F)cc2)cc1)c1ccnc(Nc2cccc(S(N)(=O)=O)c2)n1`: the inhibition was -1.52%.
Consider `CN1CCN(C(=O)c2ccc(NC(=O)Nc3ccc(N(C)c4ccnc(Nc5ccc(CS(C)(=O)=O)cc5)n4)cc3)cc2)CC1`, for which the inhibition was 8.38%.
`NS(=O)(=O)c1ccc(N/N=C2\C(=O)Nc3ccc(Cl)cc32)cc1`: the inhibition came out at 6.16%.
Take `c1ccc(Nc2ncc(-c3ccccc3)o2)cc1`: the inhibition came out at 2.64%.
Same read-out and setting: the value for `CS(=O)(=O)CCNCc1nc(-c2ccc3ncnc(Nc4ccc(OCc5cccc(C(F)(F)F)c5)cc4)c3c2)cs1` was 1.07%; that for `COC(=O)c1ccc2c(c1)C(=Cc1cc(Br)c(O)c(Br)c1)C(=O)N2` was 4.91%.
In the case of `O=C(Nc1ccc(Oc2ccc3[nH]c(NC(=O)c4ccco4)nc3c2)cc1)Nc1cc(C(F)(F)F)ccc1F`, the inhibition worked out at 0.83%.
Turning to `CC(C)c1ccc(Nc2nccc(-c3cnn4ncccc34)n2)cc1`, the inhibition worked out at 1.01%.
As for `CS(=O)(=O)Nc1cccc(-c2ccc3c(NC(=O)C4CC4)n[nH]c3c2)c1`, the inhibition is 2.88%.
For `COC(=O)Nc1nc2cc(Oc3ccc(NC(=O)Nc4cccc(Br)c4)cc3)ccc2[nH]1`, the inhibition was determined as 0.27%.
Turning to `N#Cc1cccc(Nc2nccc(-c3cnn4ncccc34)n2)c1`, the inhibition was 9.5%.
Consider `NS(=O)(=O)c1ccc(Nc2cc(-c3cccc(O)c3)n[nH]2)cc1`, for which the inhibition is 6.24%.
As to `CC(C)c1ccc2c(c1)NC(=O)/C2=N/Nc1ccc(S(N)(=O)=O)cc1`, the inhibition was -0.8%.
On to `Cc1cc(O)cc(C)c1/C=C/c1cncc(C(=O)N(C)C)c1`, for which the inhibition is 1.77%.
Take `c1ccc(Cc2nc3ccc(Nc4ncnc5ccccc45)cc3[nH]2)cc1`: the inhibition came to 2.19%.
On the same count and under the same terms, the value for `Cc1ccc(O)cc1Nc1ccnc2ccc(S(C)(=O)=O)cc12` was 1.93%; that for `COc1ccc(-c2nn3ncccc3c2-c2ccnc(Nc3cccc(C(F)(F)F)c3)n2)cc1` was 1.37%.
As to `Cc1nc(-c2ccccc2)n2nc(NCCCN3CCOCC3)ncc12`, the inhibition was found to be 0.71%.
Take `Nc1nccc(C#Cc2cncnc2Nc2ccc(OCc3cccc(F)c3)c(Cl)c2)n1`: the inhibition came out at 8.86%.
As to `C[C@@H](Oc1cc(-n2cnc3ccc(OCC4CCN(C)CC4)cc32)sc1C(N)=O)c1ccccc1C(F)(F)F`, the inhibition came out at 43.4%.
Take `N#Cc1c(NC(=O)c2ccccc2F)sc2c1CCCC2`: the inhibition worked out at 3.45%.
For `Nc1nccc(-c2c(-c3ccc(F)cc3)ncn2CCCN2CCOCC2)n1`, the inhibition worked out at 1.26%.
Regarding `COc1cccc(-n2ncc3c(N/N=C/c4ccc(C)cc4)ncnc32)c1`, the inhibition came out at 6.23%.
As to `C[C@@H](Oc1cc(-n2cnc3ccc(OC[C@@H](O)CO)cc32)sc1C(N)=O)c1ccccc1Cl`, the inhibition was found to be 4.76%.
Take `Cc1cc(-c2ccccn2)cc(C)c1/C=C/c1cncc(-c2nn[nH]n2)c1`: the inhibition stood at 4.96%.
For `Cc1ccc2c(-c3ccnc(Nc4cccc(C(F)(F)F)c4)n3)c(-c3ccccc3)nn2n1`, the inhibition was 4.11%.
For the molecule `CCn1c(-c2nonc2N)nc2ccc(F)cc21`, the inhibition was -0.64%.
Take `COc1cccc(-n2ncc3c(N/N=C/c4ccc(S(C)(=O)=O)cc4)ncnc32)c1`: the inhibition stood at 3.41%.
`Cc1ccc2c(c1)/C(=N/Nc1ccc(S(N)(=O)=O)cc1)C(=O)N2`: the inhibition was 4.44%.
On the same count and under the same terms, the value for `Cc1cc(Cl)cc2c1NC(=O)C2=NNc1ccc(S(N)(=O)=O)cc1` was -0.15%.
For the molecule `Nc1ccc(C#Cc2cncnc2Nc2ccc(OCc3cccc(F)c3)c(Cl)c2)cc1`, the inhibition is 0.46%.
For the molecule `Oc1cccc(-c2nc(-c3ccccc3)[nH]c2-c2ccncc2)c1`, the inhibition was determined as 0.43%.
For `O=C1Nc2ccc(-c3cccnc3)cc2C1=Cc1cc(Br)c(O)c(Br)c1`, the inhibition was found to be 5.11%.

Another assay deals with PAS domain-containing serine/threonine-protein kinase (Homo sapiens) (UniProt Q96RG2). The following applies: at 0.1 µM.
Chain of PAS domain-containing serine/threonine-protein kinase (Homo sapiens) (Q96RG2 whole entry, the tested form may be a part): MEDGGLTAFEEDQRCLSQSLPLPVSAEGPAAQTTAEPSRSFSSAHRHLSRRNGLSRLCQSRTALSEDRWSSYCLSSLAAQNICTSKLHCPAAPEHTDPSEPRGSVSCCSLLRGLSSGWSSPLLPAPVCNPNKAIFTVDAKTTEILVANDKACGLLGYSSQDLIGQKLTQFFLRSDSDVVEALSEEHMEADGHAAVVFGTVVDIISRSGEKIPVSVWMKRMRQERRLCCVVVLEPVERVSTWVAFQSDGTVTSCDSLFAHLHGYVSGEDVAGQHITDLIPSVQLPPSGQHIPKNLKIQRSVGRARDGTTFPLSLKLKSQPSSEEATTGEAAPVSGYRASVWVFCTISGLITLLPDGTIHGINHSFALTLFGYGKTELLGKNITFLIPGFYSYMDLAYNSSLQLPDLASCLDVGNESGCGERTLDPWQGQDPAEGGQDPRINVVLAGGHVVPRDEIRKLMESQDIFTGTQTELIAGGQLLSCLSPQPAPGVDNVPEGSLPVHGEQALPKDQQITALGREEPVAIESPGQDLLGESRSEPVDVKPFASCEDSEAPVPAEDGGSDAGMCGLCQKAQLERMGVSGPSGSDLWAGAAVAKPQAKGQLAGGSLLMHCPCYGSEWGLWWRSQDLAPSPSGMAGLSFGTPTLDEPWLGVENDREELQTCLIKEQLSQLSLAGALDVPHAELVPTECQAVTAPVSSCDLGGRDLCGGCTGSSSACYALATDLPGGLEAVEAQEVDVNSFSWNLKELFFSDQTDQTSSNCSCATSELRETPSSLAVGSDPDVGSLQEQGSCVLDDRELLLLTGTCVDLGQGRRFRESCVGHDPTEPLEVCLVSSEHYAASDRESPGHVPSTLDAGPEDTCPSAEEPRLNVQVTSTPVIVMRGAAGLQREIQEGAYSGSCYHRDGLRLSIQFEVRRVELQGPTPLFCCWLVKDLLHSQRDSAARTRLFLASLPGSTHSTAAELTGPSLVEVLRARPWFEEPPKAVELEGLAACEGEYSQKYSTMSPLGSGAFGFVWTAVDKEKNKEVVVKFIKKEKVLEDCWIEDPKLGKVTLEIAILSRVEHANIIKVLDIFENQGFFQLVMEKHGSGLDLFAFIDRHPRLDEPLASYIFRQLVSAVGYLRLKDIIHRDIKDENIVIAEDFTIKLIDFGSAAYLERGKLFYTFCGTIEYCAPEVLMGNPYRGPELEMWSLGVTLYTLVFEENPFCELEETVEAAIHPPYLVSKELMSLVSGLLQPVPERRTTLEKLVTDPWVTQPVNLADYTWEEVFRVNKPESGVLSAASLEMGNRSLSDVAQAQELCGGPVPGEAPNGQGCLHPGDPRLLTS
As for `Cc1ccc(Nc2ccnc(Nc3cccc(C(N)=O)c3)n2)cc1O`, the inhibition was 0.66%.
`CN(c1ccc(NC(=O)Nc2ccc(OC(F)(F)F)cc2)cc1)c1ccnc(Nc2cccc(S(N)(=O)=O)c2)n1`: the inhibition was 0.55%.
As for `CN1CCN(C(=O)c2ccc(NC(=O)Nc3ccc(N(C)c4ccnc(Nc5ccc(CS(C)(=O)=O)cc5)n4)cc3)cc2)CC1`, the inhibition is -0.3%.
Same read-out and setting: the value for `NS(=O)(=O)c1ccc(N/N=C2\C(=O)Nc3ccc(Cl)cc32)cc1` was 0.76%; that for `c1ccc(Nc2ncc(-c3ccccc3)o2)cc1` was -0.05%; that for `CS(=O)(=O)CCNCc1nc(-c2ccc3ncnc(Nc4ccc(OCc5cccc(C(F)(F)F)c5)cc4)c3c2)cs1` was 0.16%.
In the case of `COC(=O)c1ccc2c(c1)C(=Cc1cc(Br)c(O)c(Br)c1)C(=O)N2`, the inhibition is -1.3%.
On to `O=C(Nc1ccc(Oc2ccc3[nH]c(NC(=O)c4ccco4)nc3c2)cc1)Nc1cc(C(F)(F)F)ccc1F`, for which the inhibition stood at 0.28%.
Regarding `CC(C)c1ccc(Nc2nccc(-c3cnn4ncccc34)n2)cc1`, the inhibition is -0.78%.
For the molecule `CS(=O)(=O)Nc1cccc(-c2ccc3c(NC(=O)C4CC4)n[nH]c3c2)c1`, the inhibition is 0.72%.
The same measure, in the same setting: as for `COC(=O)Nc1nc2cc(Oc3ccc(NC(=O)Nc4cccc(Br)c4)cc3)ccc2[nH]1`, the figure is 0.17%; as for `N#Cc1cccc(Nc2nccc(-c3cnn4ncccc34)n2)c1`, 0.25%; as for `NS(=O)(=O)c1ccc(Nc2cc(-c3cccc(O)c3)n[nH]2)cc1`, 0.14%.
In the case of `CC(C)c1ccc2c(c1)NC(=O)/C2=N/Nc1ccc(S(N)(=O)=O)cc1`, the inhibition was determined as 1.25%.
Still for that read-out and setting: the value for `Cc1cc(O)cc(C)c1/C=C/c1cncc(C(=O)N(C)C)c1` was 0.83%.
Turning to `c1ccc(Cc2nc3ccc(Nc4ncnc5ccccc45)cc3[nH]2)cc1`, the inhibition amounted to 0.03%.
For `Cc1ccc(O)cc1Nc1ccnc2ccc(S(C)(=O)=O)cc12`, the inhibition was -0.05%.
`COc1ccc(-c2nn3ncccc3c2-c2ccnc(Nc3cccc(C(F)(F)F)c3)n2)cc1`: the inhibition was determined as 0.84%.
`Cc1nc(-c2ccccc2)n2nc(NCCCN3CCOCC3)ncc12`: the inhibition was 0.65%.
With `Nc1nccc(C#Cc2cncnc2Nc2ccc(OCc3cccc(F)c3)c(Cl)c2)n1`, the inhibition is -0.05%.
For `C[C@@H](Oc1cc(-n2cnc3ccc(OCC4CCN(C)CC4)cc32)sc1C(N)=O)c1ccccc1C(F)(F)F`, the inhibition worked out at 1.41%.
Turning to `N#Cc1c(NC(=O)c2ccccc2F)sc2c1CCCC2`, the inhibition was determined as 1.88%.
As for `Nc1nccc(-c2c(-c3ccc(F)cc3)ncn2CCCN2CCOCC2)n1`, the inhibition was -0.18%.
With `COc1cccc(-n2ncc3c(N/N=C/c4ccc(C)cc4)ncnc32)c1`, the inhibition was -0.93%.
Consider `C[C@@H](Oc1cc(-n2cnc3ccc(OC[C@@H](O)CO)cc32)sc1C(N)=O)c1ccccc1Cl`, for which the inhibition was found to be 0.26%.
The same measure, in the same setting: the value for `Cc1cc(-c2ccccn2)cc(C)c1/C=C/c1cncc(-c2nn[nH]n2)c1` was -0.97%; that for `Cc1ccc2c(-c3ccnc(Nc4cccc(C(F)(F)F)c4)n3)c(-c3ccccc3)nn2n1` was -0.16%; that for `CCn1c(-c2nonc2N)nc2ccc(F)cc21` was 1.69%.
Take `COc1cccc(-n2ncc3c(N/N=C/c4ccc(S(C)(=O)=O)cc4)ncnc32)c1`: the inhibition was -0.17%.
As for `Cc1ccc2c(c1)/C(=N/Nc1ccc(S(N)(=O)=O)cc1)C(=O)N2`, the inhibition stood at 0.38%.
Consider `Cc1cc(Cl)cc2c1NC(=O)C2=NNc1ccc(S(N)(=O)=O)cc1`, for which the inhibition was determined as 0.48%.
In the case of `Nc1ccc(C#Cc2cncnc2Nc2ccc(OCc3cccc(F)c3)c(Cl)c2)cc1`, the inhibition was 1.09%.
Consider `Oc1cccc(-c2nc(-c3ccccc3)[nH]c2-c2ccncc2)c1`, for which the inhibition amounted to 0.7%.
On to `O=C1Nc2ccc(-c3cccnc3)cc2C1=Cc1cc(Br)c(O)c(Br)c1`, for which the inhibition stood at 0.91%.
